Source: PubChem (The Scripps Research Institute Molecular Screening Center)
Most compounds without a hit are left out; they make up all but 5.7% or so of the library.
ssDAF12 agonist: activates DAF-12 receptor from parasite S. stercoralis; HEK293 ssDAF-12/GRIP1 lit1-tk-luc reporter, luminescence; % of 3 µM dafachronic acid response; activation, % at 6.8 µM; actives 1% (n = 370,000);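 active means activation above the mean over all tested compounds plus 3 SD, cut at about 0.9% in these data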;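 further: 0% = DMSO-only wells and 100% = 3 µM delta7-dafachronic acid wells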
DAX1 inh-1: inhibitors of DAX1 repression of SF-1 activated StAR promoter | HEK293T StAR-luciferase reporter, SF-1/DAX-1 repression relief | inhibition, % at 6.8 µM | actives 1.1% (n = 370,000) | AID 652010;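 active means inhibition above the mean over all tested compounds plus 3 SD, cut at about 3.6% in these data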;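 further: 0% = DAX-1 cells with DMSO and 100% = cells lacking DAX-1 with DMSO; higher inhibition means more luminescence from relief of DAX-1 repression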
DAX1 inh-2: inhibitors of human orphan nuclear receptor DAX1 (NR0B1); HEK293 Gal4-DAX1 luciferase reporter, luminescence; inhibition, % at 6.75 µM; actives 0.99% (n = 340,000); AID 504766;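 active means inhibition above the mean over all tested compounds plus 3 SD, cut at about 4.2% in these data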;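 further: 0% = DAX1-transfected cells with DMSO and 100% = empty-vector control cells with DMSO; inhibition shows as a rise in luminescence from relieved DAX1 repression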
hgDAF-12 ag: hgDAF-12 agonism, primary luciferase screen. HEK293 GAL4-hgDAF12 UAS-luciferase reporter, agonist luminescence; normalized to butyrate control. activation, % at 6.8 µM. actives 1.8% (n = 370,000);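 active means activation above a cutoff set at the mean of all screened compounds plus 3 SD, cut at about 10% in these data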;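 further: 0% = DMSO wells and 100% = sodium butyrate wells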
hcDAF-12 act: activators of H. contortus DAF-12 nuclear receptor. activation, % at 6.8 µM. actives 1.4% (n = 370,000). HEK293 hcDAF-12 lit1-tk-luc reporter, luminescence; 0% DMSO, 100% Δ7-dafachronic acid;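 active means activation above the mean of all tested compounds plus 3 SD, cut at about 5.5% in these data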;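 further: 100% = response to 3 µM Δ7-dafachronic acid high control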
AHR activator: human AHR activation; P35869; AHR-responsive luciferase reporter cells, luminescence; activation, % at 5 µM; actives 2.5% (n = 320,000); in the data active means activation above about 47%;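 further: 0% = vehicle wells and 100% = reference agonist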
Target sequence (P35869 whole entry, looked up): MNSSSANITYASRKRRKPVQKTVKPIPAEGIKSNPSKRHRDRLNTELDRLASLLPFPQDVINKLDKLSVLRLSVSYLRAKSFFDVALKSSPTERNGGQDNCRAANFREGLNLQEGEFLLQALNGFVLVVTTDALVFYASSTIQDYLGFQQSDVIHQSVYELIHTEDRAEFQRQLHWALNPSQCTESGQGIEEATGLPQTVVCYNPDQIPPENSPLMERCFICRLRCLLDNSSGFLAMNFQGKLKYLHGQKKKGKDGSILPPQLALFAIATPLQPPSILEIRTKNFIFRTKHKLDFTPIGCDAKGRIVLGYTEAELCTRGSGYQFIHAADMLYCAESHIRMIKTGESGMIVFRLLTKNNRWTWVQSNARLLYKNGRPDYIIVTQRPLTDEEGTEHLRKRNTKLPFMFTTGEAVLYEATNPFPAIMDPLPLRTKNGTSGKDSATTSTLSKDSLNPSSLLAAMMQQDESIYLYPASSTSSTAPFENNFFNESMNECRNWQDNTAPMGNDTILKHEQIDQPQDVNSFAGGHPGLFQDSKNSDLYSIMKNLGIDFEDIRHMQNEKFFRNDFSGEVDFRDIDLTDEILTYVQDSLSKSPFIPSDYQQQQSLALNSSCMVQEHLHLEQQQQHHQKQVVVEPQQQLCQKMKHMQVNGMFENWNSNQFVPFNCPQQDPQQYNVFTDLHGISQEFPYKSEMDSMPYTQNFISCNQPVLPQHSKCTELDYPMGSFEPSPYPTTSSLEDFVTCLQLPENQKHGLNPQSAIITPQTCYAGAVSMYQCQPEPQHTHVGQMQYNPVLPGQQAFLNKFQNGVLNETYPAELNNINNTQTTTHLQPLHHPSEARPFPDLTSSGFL
* = called active by the depositor; / = no result given.

SMILES	ssDAF12 agonist	DAX1 inh-1	DAX1 inh-2	hgDAF-12 ag	hcDAF-12 act	AHR activator
O=C(CSc1n[nH]c(-c2ccncc2)n1)NC1CCS(=O)(=O)C1 (centres undefined)	-0.7	-0.4	0.6	-1.0	-1.2	2.9
O=C(N/N=C/c1ccccc1F)c1ccccc1OCc1ccccc1	-0.9	-0.9	-1.3	1.3	-2.4	2.1
Nc1ccc(O)c2c1C(=O)c1ccccc1C2=O	-0.8	0.7	4.4*	2.8	0.9	5.8
Clc1ncccc1-c1nc2ccccc2s1	-1.0	-0.2	0.2	6.0	1.1	10.4
Oc1ccc(C[C@H]2CNC(=S)N2CC2CCCN2C[C@H](Cc2ccc(O)cc2)N2C[C@H](Cc3ccccc3)N(CC3CCCCC3)C2=S)cc1 (some centres undefined)	-1.1	-0.5	-1.0	-2.2	-2.7	/
CC(NC(=O)CN(Cc1ccccc1)S(=O)(=O)c1ccccc1)c1cccnc1 (centres undefined)	-0.9	-0.4	-0.4	-2.9	-0.3	1.1
Cc1nc(NC(=O)C2CC2)sc1C(=O)N1CCCCC1	-1.4	0.6	-0.4	-0.8	-1.8	-0.4
COc1ccccc1N1CCN(/N=C/C(Cl)=C/c2ccccc2)CC1	-0.5	0.6	5.0*	7.7	2.0	-1.5
O=c1c2[nH]c3ccccc3c2ncn1CCN1CCOCC1	-1.0	-0.2	-1.0	0.7	2.1	22.9
COc1cccc2[nH]c3c(N4CCc5ccccc5C4)ncnc3c12	/	/	/	/	/	29.7
CCn1c(=O)c(C)nn2c3ccccc3nc12	-1.3	-0.1	0.1	3.7	-2.5	-2.0
CC(Sc1nnc(-c2ccc(OC(F)F)cc2)n1N)C(=O)NCC1CCCO1 (centres undefined)	-0.7	4.4*	0.2	1.4	-0.1	1.3
CC(C)NC(=O)c1ccc(COc2cccc3ccccc23)o1	-1.1	-3.1	-1.1	-6.8	-0.6	/
Cc1cc(C)n2nc(SCc3nc4ccccc4[nH]3)nc2n1	-1.4	0.0	4.5*	-1.3	-1.7	5.1
CCCc1nc2ccc(C(=O)OC)cn2c1Cc1ccccc1C(F)(F)F	-0.4	0.8	/	0.1	0.1	/
Cc1ccsc1/C=C1\CCC(C2CCCC2)C1=O (centres undefined)	-0.4	1.1	5.6*	9.3	0.8	2.0
O=c1c(-c2ccco2)nc2ccccc2n1C(c1ccccn1)c1nc2ccccc2[nH]1 (centres undefined)	1.1*	0.8	/	3.9	2.8	/
COCCNC(=O)/C(C#N)=C/c1ccc(OCc2ccc(F)cc2)cc1	-1.5	-1.2	-0.2	13.0*	1.7	3.1
CC(C)CC(=O)Nc1cccc(-c2nc3ccccc3[nH]2)c1	-1.2	0.1	0.1	6.3	-2.3	57.6*
Cc1c(CN(C)C)c2c(n1C)C(=O)c1ccc(Br)cc1-2	-2.0	0.3	0.6	0.0	-1.5	70.8*
CN(C(=O)CCc1cn(C)c2ccccc12)c1ccc(Oc2cccnc2)cc1	-1.5	0.1	/	1.4	-1.5	/
O=C(COC(=O)C1COc2ccccc2O1)NC(=O)Nc1ccc2c(c1)OCCO2 (centres undefined)	-0.1	-0.5	1.0	4.3	5.8*	10.7
CC(=O)NC(=S)Nc1sc2c(c1C(N)=O)CCC(C)C2 (centres undefined)	0.9	1.6	5.0*	10.1	3.2	16.5
Cc1ccccc1-c1nnc(-c2ccc(Br)cc2)o1	-0.6	2.1	-0.8	3.9	1.0	21.1
COc1ccc2c(c1)CC/C(=C/c1cc(OC)c(OC)c(OC)c1)C2=O	-2.3	-0.5	-3.4	0.0	-3.7	-3.9
SMILES	ssDAF12 agonist	DAX1 inh-1	DAX1 inh-2	hgDAF-12 ag	hcDAF-12 act	AHR activator
C[C@@H]1CN([C@@H](C)CO)C(=O)c2cc(-c3cccnc3)cnc2O[C@H]1CN(C)C(=O)c1cccc(F)c1	-0.2	-0.4	6.5*	0.4	0.0	/
O=C(Nc1ccc(F)cc1F)Nc1sccc1-c1nc2ccccc2s1	-0.9	0.3	-0.3	6.7	3.5	28.9
CC(Oc1ccc(Cl)cc1Cl)c1nc(-c2ccc(NC(=O)c3ccccn3)cc2)no1 (centres undefined)	-0.3	3.4	1.3	8.0	2.8	1.3
CCN(C(=O)CCc1cn(CC)c2ccccc12)c1ccc(Oc2cccnc2)cc1	-0.3	3.6*	/	11.4*	-0.8	/
Nc1ccc2c(c1)sc1ccccc12	-1.0	1.9	0.7	11.2*	2.6	3.4
Cc1ccc(/C=N/Nc2ccc(C(=O)O)cc2)s1	-2.5	-0.6	-3.8	-5.1	-0.7	-8.7
CCOC(=O)C(NC(=O)Nc1ncccn1)(Oc1ccccc1)C(F)(F)F (centres undefined)	-0.8	4.2*	0.9	3.8	-0.7	5.2
CCOC(=O)C1=C(C(=O)OCC)C2N(Cc3ccc(C#N)cc3)c3ccccc3[C@@]23C[C@@H](C(=O)OC)N(S(=O)(=O)c2cccs2)C3=N1 (some centres undefined)	-1.2	0.1	/	-1.8	-0.3	/
Fc1ccccc1N1CCN(C2CCN(Cc3c[nH]c4ccccc34)CC2)CC1	1.3*	-0.5	-0.2	0.6	3.4	10.9
Cc1nc(-c2cccnc2)sc1C(=O)Nc1ccc(F)cc1F	-1.3	-0.1	0.2	-0.2	-1.4	8.0
CC(=O)OC1(C(C)=O)CCC2C3CC(Cl)C4=CC(=O)CCC4(C)C3CCC21C (centres undefined)	-1.1	-0.7	-1.3	0.4	-1.9	/
c1ccc2c(c1)Nc1cc3ccccc3cc1S2	0.1	0.4	1.3	7.0	6.5*	59.7*
O=C(N/N=C/c1cc2cc3c(cc2nc1Cl)OCO3)c1ccncc1	-0.5	0.6	3.2	-2.1	0.0	63.7*
COc1cc(CN2CCNC(=O)C2CC(=O)N2CCc3ccccc3C2)cc(OC)c1 (centres undefined)	-1.4	-0.6	0.2	0.8	0.7	2.2
CCc1cccc(C)c1NC(=S)NCc1ccc2[nH]c(C)cc2c1	-1.0	-1.2	-0.1	-2.4	-2.3	34.0
CC1=C(C(=O)N2CCOCC2)CC(CC(=O)NCCc2ccccn2)C(=O)N1CCCN1CCCC1=O (centres undefined)	-1.4	1.1	/	3.0	-1.1	/
Cc1nnc(SCC(=O)N(C)c2ccccc2)n1-n1cccc1	/	/	4.7*	/	/	1.4
COc1ccc(C(=O)Nc2nnc(SCC(=O)NC3CC3)s2)cc1	-0.1	1.5	1.5	10.8*	0.4	16.5
O=c1[nH]c2ccccc2nc1-c1c[nH]c2ccccc12	0.2	0.6	1.9	3.1	6.5*	41.3
CCC(=O)Nc1ccc(C(=O)NNC(=O)COc2cc(C)ccc2C)cc1	0.0	0.3	0.2	-3.0	0.6	1.8
Cc1cc(=O)[nH]c(SCC(=O)Nc2cccc(S(=O)(=O)N3CCOCC3)c2)n1	-0.9	3.7*	0.7	0.2	-1.8	-1.6
Cc1ccc(S(=O)(=O)NNC(=O)C(O)(c2ccccc2C)c2ccccc2C)cc1	-0.8	0.0	-0.8	-0.5	0.2	1.3
O=C(NC(=S)Nc1ccccc1O)c1cncc(Br)c1	-1.2	0.2	3.9	5.0	2.8	53.5*
Cc1nc(-c2ccc(NC(=O)c3ccco3)cc2)cs1	-1.8	-0.3	-5.4	-4.9	-3.7	-3.7
CCCc1ccc(OCc2ccc(C(=O)NCc3cccnc3)o2)c(OC)c1	-1.5	-0.7	-2.4	-3.8	-2.0	50.5*
COc1cccc2[nH]c3c(N4CCN(Cc5ccc6c(c5)OCO6)CC4)ncnc3c12	-1.3	-2.0	/	-2.6	-1.4	72.8*
